Measured values from PubChem BioAssay (NCATS).
Several values for one entry are separate records, joined by “and”; a condition that tells them apart may be missing. Equal values may be shown once. Records with an inconclusive call do not appear. Entries that show only a call come without a potency. Unmarked numbers belong to inactive results. Activity calls are given as the source filed them. Calls follow the shape of the dose curve; as a rule, active = well fitted curve in the direction sought with a large enough effect; inconclusive = small, poorly fitted or top-dose-only effect, or another doubt; inactive = no such curve, though single readings can be large; an effect the other way counts as inactive or inconclusive.

Columns and labels:
[1] = target: Cellular tumor antigen p53 (Homo sapiens) (UniProt P04637); assay: Primary qHTS for small molecule compounds that upregulate eGFP-tagged delta133p53alpha (in N-terminal) cells. (AID 2060322); settings: NCI-H358 eGFP-delta133p53alpha fluorescence, 24 h; activation: active compounds read high; also: nearly all actives have a fitted effect of over 75% in size; also: potency is read from the fitted curve at half-maximal effect; as to activation: series mostly up to about 56 µM
Chain of Cellular tumor antigen p53 (Homo sapiens) (P04637 whole entry, looked up): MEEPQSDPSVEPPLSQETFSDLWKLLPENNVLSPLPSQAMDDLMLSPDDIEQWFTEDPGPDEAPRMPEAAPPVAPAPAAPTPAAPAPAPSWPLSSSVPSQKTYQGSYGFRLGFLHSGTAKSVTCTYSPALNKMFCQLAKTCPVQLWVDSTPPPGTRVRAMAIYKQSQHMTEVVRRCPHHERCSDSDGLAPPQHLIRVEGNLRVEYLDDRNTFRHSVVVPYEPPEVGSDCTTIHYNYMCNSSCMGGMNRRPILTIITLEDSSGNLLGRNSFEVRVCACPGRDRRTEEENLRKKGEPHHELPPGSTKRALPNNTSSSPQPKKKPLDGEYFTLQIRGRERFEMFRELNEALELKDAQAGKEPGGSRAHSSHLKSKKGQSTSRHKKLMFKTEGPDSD
Outline: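 NCI-H358 cells pre-induced 24 h with 10 ng/ml doxycycline to express N-terminal eGFP-delta133p53alpha, then dosed 24 h at 37C without doxycycline; fixed, Hoechst-stained, GFP intensity by laser scanning cytometry, normalized to DMSO (0%) and 57.5 uM 5-azacytidine (100%).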

[2] = target: Aldehyde dehydrogenase, mitochondrial (Homo sapiens) (UniProt P05091); assay: qHTS for Inhibitors of the Aldehyde Dehydrogenase Family (ALDH2) Primary screen (AID 2061308); also: nearly all actives have a fitted effect of over 55% in size
[3] = target: Retinaldehyde dehydrogenase 3 (Homo sapiens) (UniProt P47895); assay: qHTS for Inhibitors of the Aldehyde Dehydrogenase Family (ALDH1A3) Validation screen (AID 2061312); also: nearly all actives have a fitted effect of over 45% in size
[4] = target: Retinaldehyde dehydrogenase 3 (Homo sapiens) (UniProt P47895); assay: qHTS for Inhibitors of the Aldehyde Dehydrogenase Family (ALDH1A3) Primary screen (AID 2061315)

Row | Compound | activation [1] | Potency [2] | Potency [3] | Potency [4] | Potency [1] | activity change, negative = inhibition [2] | activity change, negative = inhibition [3] | activity change, negative = inhibition [4]
1 | Cc1ccc(-c2c(-c3nn(C)c4ncnc(N5CCC(N6CCCCC6)C5)c34)cnn2C)cc1 (stereo unspecified) | 2.39% | inactive | inactive | inactive |  |  |  | 
2 | O=C(c1cc(Cc2n[nH]c(=O)c3ccccc23)ccc1F)N1CCCNCC1 | -4.3% | inactive | inactive | inactive |  |  |  | 
3 | CCCCOc1cc(C(=O)OCCN(CC)CC)ccc1N | -2.82% and 0% | inactive | inactive | inactive |  |  |  | 
4 | O=C(Nc1ccccc1)N1CCN(c2nc(-c3ccccc3)ns2)CC1 | -13.8% | inactive | inactive | inactive |  |  |  | 
5 | CC(C)CCNc1ncccc1C(=O)N1CCN(Cc2ccccc2)CC1 | -4.3% | inactive | inactive | inactive |  |  |  | 
6 | O=C(Nc1ccc(CN2CCOCC2)cc1)c1ccc(-c2cccc(Cl)c2)o1 | -8.59% | inactive | inactive | inactive |  |  |  | 
7 | COc1ccncc1C(=O)NC(=O)Nc1ccc(-c2ccccc2)c(C(F)(F)F)c1 | -0.477% | inactive | inactive | inactive |  |  |  | 
8 | CCCNCCOc1ccc(NC(=O)c2c[nH]c3c2C(=O)CCC3)cc1F | -0.955% | inactive | inactive | inactive |  |  |  | 
9 | Cc1ccnn1-c1ccc(C(=O)N2CCN(S(=O)(=O)c3ccc(Cl)c(C(F)(F)F)c3)CC2)cc1 | -9.07% | inactive | inactive | inactive |  |  |  | 
10 | Cc1cc(NC(=O)NCCN2CCC(O)(Cc3ccccc3)CC2)c2ccccc2n1 | 3.34% | inactive | inactive | inactive |  |  |  | 
11 | Cc1ccc(NC(=O)C(=O)NC2CC(C)(C)NC(C)(C)C2)cc1 | -13.4% | inactive | inactive | inactive |  |  |  | 
12 | CC(C)c1ccc(NC(=O)Cn2cnc3c2c(=O)n(C)c(=O)n3C)cc1 | -14.8% | inactive | inactive | inactive |  |  |  | 
13 | CCN1CCN(Cc2ccc(NC(=O)c3ccc(C)c(Oc4ncnc5[nH]c(C)cc45)c3)cc2C(F)(F)F)CC1 |  | inactive | inactive | inactive | 23.9 µM (active) |  |  | 
14 | Cc1nc2n(c(=O)c1CCN1CCC(c3noc4cc(F)ccc34)CC1)CCC[C@H]2O | 9.21% and -6.21% | inactive | inactive | inactive |  |  |  | 
15 | CC[C@H](C(=O)Nc1ccccc1N1CCCC1)c1ccccc1 | 2.86% | inactive | inactive | inactive |  |  |  | 
16 | CC(=O)O[C@]1(C(C)=O)CC[C@H]2[C@@H]3CCC4=CC(=O)CCC4=C3[C@@H](c3ccc(N(C)C)cc3)C[C@@]21C | -13.8% | inactive | inactive | inactive |  |  |  | 
17 | CN(C)[C@@H]1CCc2[nH]c3ccc(NC(=O)c4ccc(F)cc4)cc3c2C1 | 0.477% | inactive | inactive | inactive |  |  |  | 
18 | CNC(C)C(=O)NC(C(=O)N1CCCC1C(=O)Nc1snnc1-c1ccccc1)C1CCCCC1 (stereo unspecified) | 11% | inactive | inactive | inactive |  |  |  | 
19 | CNC(=O)c1ccccc1Nc1nc(Nc2ccc(N3CCNCC3)cc2)ncc1Cl |  | inactive | inactive | inactive | 1.35 µM (active) |  |  | 
20 | O=C(CCCCN1CCOCC1)Nc1ccc(-c2cccnc2)cc1 | -8.11% | inactive | inactive | inactive |  |  |  | 
21 | O=C(C(Cc1cccc(C(F)(F)F)c1)NS(=O)(=O)c1cc(F)c2c(c1)CCNC2)N1CCCC1 (stereo unspecified) | -13.4% | inactive | inactive | inactive |  |  |  | 
22 | CN(C)CCCNc1nc(CN2CCN(C(c3ccc(Cl)cc3)c3ccc(Cl)cc3)CC2)nc2ccccc12 | 16.2% | inactive | inactive | inactive |  |  |  | 
23 | O=C(Nc1cccc(C(F)(F)F)c1)Nc1ccc(Br)cc1-c1nn[nH]n1 | -5.73% | inactive | inactive | inactive |  |  |  | 
24 | CC(C)C[C@@H](C(=O)N[C@@H](Cc1ccc(OCc2ccccc2)cc1)C(=O)NC(C)(C)C)N(C)Cc1ccc(C(C)(C)C)cc1 | -1.91% | inactive | inactive | inactive |  |  |  | 
25 | C=C(F)c1sc(CNCCCNc2cc(=O)c3ccccc3[nH]2)c(C)c1Br | 18.1% | inactive | inactive | inactive |  |  |  | 
26 | O=C(O)C1CN(Cc2ccc(-c3nc4cc(Cc5ccccc5F)ccc4s3)c(F)c2)C1 | -12.4% |  |  |  |  | -1.77% [at 11.2 µM] | -10% [at 20.1 µM] | -4.23% [at 11.2 µM]
27 | CCC(C)c1ccc(NC(=O)Cn2cnc3c2c(=O)n(C)c(=O)n3C)cc1 (stereo unspecified) | 11.5% | inactive | inactive | inactive |  |  |  | 
28 | CNc1ccc([N+](=O)[O-])cc1-n1cnc(-c2ccc(C(F)(F)F)cc2)c1 | 5.25% | inactive | inactive | inactive |  |  |  | 
29 | O=C(O)CC1CCC(c2ccc(NC(=O)c3nnc(Nc4ccc(F)c(F)c4)o3)cc2)CC1 (stereo unspecified) | -0.955% | inactive | inactive | inactive |  |  |  | 
